Bioassay records as filed in PubChem.
Only some compounds are listed: those with a hit (about 8.8% of all), similar ones and a draw of the others.
KB-V1 cytotox = kills drug-selected multidrug resistant KB-V1 cells; KB-V1 MDR cells viability, CellTiter-Glo, 72 h; Potency, µM (titrated, usually from 46.1 µM), usual class: cytotoxic; 3.4% of 400,000 active; AID 1347076; further: nearly all actives have a fitted effect of over 60% in size
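Following 72 h at 37 degrees C with compound, KB-V1 cell viability was read by CellTiter-Glo luminescence, medium being phenol-red-free DMEM plus 10% FBS; concentration-response parameters came from normalized, curve-fitted qHTS data.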
HT1080 IDH1KD tx = toxicity to HT-1080 IDH1 knockdown cells (counter line); HT-1080 IDH1 knockdown viability, ATP luminescence, 48 h; Potency, µM (highest dose often 46.1 µM), hits mostly cytotoxic; 2% of 360,000 active
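Knockdown cells (IDH1KD HT-1080) received compounds 2 h after plating at 750 cells/well and were kept 48 h at 37 °C in 5% FBS RPMI. A CellTiter-Glo luminescence read gave % activity for curve fitting.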
HT1080NT lethal = kills 2HG-producing HT-1080-NT fibrosarcoma cells; HT-1080-NT fibrosarcoma viability, CellTiter-Glo ATP luminescence, 48 h; Potency, µM (doses to about 46.1 µM), usual class: cytotoxic; 1.6% of 360,000 active;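 further: NT is the 2HG producing partner of a matched IDH1 knockdown line; nearly all actives have a fitted effect of over 55% in size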
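750 cells/well, RPMI + 5% FBS; 2 h settle, compound pin-transfer, 48 h at 37 degrees C. CellTiter-Glo 10 min RT, luminescence. Normalized to DMSO and media-only wells.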
IL1B secr inh = inflammasome signaling inhibition, IL-1 beta readout; THP-1 LPS/ATP IL-1B secretion, AlphaLISA, 16 h; active compounds read low; 4.7% of 360,000 active; AID 743279; activity change, % at 57.5 µM; in the data active means activity change below about -50%; inconclusive means mostly about -30% to -49%
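THP-1 cells pretreated 1 hr with compounds (up to 57.5 uM final), then stimulated with LPS (250 ng/mL final) plus ATP (1.25 mM final); secreted IL-1B measured by AlphaLISA after 16 hr, decreased signal indicating inhibition.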
KB-3-1 cytotox = KB-3-1 parental cell cytotoxicity | 1.4% of 400,000 active | AID 1347075 | KB-3-1 viability, CellTiter-Glo ATP luminescence, 72 h | Potency, µM (highest dose often 46.1 µM), hits mostly cytotoxic; further: nearly all actives have a fitted effect of over 60% in size
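Screening of KB-3-1 cells (DMEM, 10% FBS, phenol-red free) ran from lowest to highest compound concentration; after 72 h at 37 °C viability was read luminescently and curves fitted.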
Of the large screens only hits and unclear results are named; the others gave an inactive call. Unless noted, the call rests on the fitted dose curve; in most records, active means well fitted curve in the direction sought with a large enough effect; inconclusive means small, poorly fitted or top-dose-only effect, or another doubt; inactive means no such curve, though single readings can be large; an effect the other way counts as inactive or inconclusive.

COc1ccc(S(=O)(=O)N2CCOCC2)cc1NC(=O)CN1C(=O)NC2(CCCCC2C)C1=O (stereo unspecified)	none
COc1ccc(Nc2cc(C(=O)NCc3cccs3)c3ccccc3n2)cc1	none (no result: HT1080 IDH1KD tx, HT1080NT lethal, IL1B secr inh)
CCn1c(=S)sc2c(=O)n(CC(=O)Nc3ccccc3C(F)(F)F)c(C)nc21	none
Cc1c(C(=O)NCc2cccc(C(F)(F)F)c2)sc(=O)n1Cc1cccc(F)c1	KB-V1 cytotox 15µM, HT1080 IDH1KD tx inconclusive, HT1080NT lethal inconclusive, IL1B secr inh -62, KB-3-1 cytotox inconclusive
CCCCNC(=O)COC(=O)c1ccccc1F	HT1080NT lethal inconclusive
CCCCc1c(-c2ccc(F)cc2F)ncn1CCc1ccccc1OC	KB-V1 cytotox inconclusive, HT1080 IDH1KD tx inconclusive, HT1080NT lethal inconclusive, IL1B secr inh -70.9, KB-3-1 cytotox inconclusive
CC(C)C1CC(CCN)(Cc2ccccc2)CCO1 (stereo unspecified)	KB-V1 cytotox inconclusive, HT1080NT lethal inconclusive, IL1B secr inh -52, KB-3-1 cytotox inconclusive
O=C1[C@@H]2Cc3c([nH]c4ccccc34)CN2C(=O)CN1CCCO	none
Cc1cc(C)cc(N/C(N)=N/c2nc(C)cc(C)n2)c1	KB-V1 cytotox 20.6µM, IL1B secr inh -102.5, KB-3-1 cytotox inconclusive
O=C(NCC1CCCO1)c1cc([N+](=O)[O-])ccc1N1CCC(Cc2ccccc2)CC1 (stereo unspecified)	KB-V1 cytotox inconclusive, KB-3-1 cytotox 4.6µM
N=c1c2c(n(Cc3ccc(Cl)c(Cl)c3)c3c1CCC3)CCCC2	HT1080 IDH1KD tx 18.4µM, HT1080NT lethal 23.1µM, IL1B secr inh -72.3
Cc1ccc(S(=O)(=O)N2CCN(S(=O)(=O)c3ccc4c(c3)OCCCO4)CC2)cc1	KB-3-1 cytotox inconclusive (no result: HT1080 IDH1KD tx, HT1080NT lethal, IL1B secr inh)
CC(C)NC(=O)NC(=O)COC(=O)C1(C)CC1(Cl)Cl (stereo unspecified)	none
CN1CCN(C(c2ccc(F)cc2)c2sc3nc(-c4ccco4)nn3c2O)CC1 (stereo unspecified)	KB-V1 cytotox inconclusive (no result: HT1080 IDH1KD tx, HT1080NT lethal, IL1B secr inh)
CC1(C)C2CCC1(CS(=O)(=O)Nc1ccc(S(=O)(=O)N3CCCCC3)cc1)C(=O)C2 (stereo unspecified)	KB-V1 cytotox 26µM
CN(C)/C=N/C(=S)Nc1ccc(Cl)c(Cl)c1	HT1080 IDH1KD tx inconclusive, IL1B secr inh -91
Cc1cc(C)c2c(c1)/C(=N/NC(=O)c1cc(C)oc1C)CCC2	none
CC(=O)Nc1ccc(S(=O)(=O)NCC(=O)NC(C)c2ccc(S(N)(=O)=O)cc2)cc1 (stereo unspecified)	none
COC(=O)Nc1ccc2c(c1)N(C(=O)CCCl)c1ccccc1S2	HT1080 IDH1KD tx inconclusive, IL1B secr inh -96
Cc1ccc(-c2cn(-c3ccc(SC(F)F)cc3)c3[n+]2CCC3)cc1	HT1080 IDH1KD tx inconclusive, IL1B secr inh inconclusive, KB-3-1 cytotox 2.1µM
CCN(C[C@H]1N[C@@](Cc2ccccc2)(C(=O)OC)[C@H]2C(=O)N(Cc3ccccc3)C(=O)[C@@H]12)C(C)=O	IL1B secr inh -86, KB-3-1 cytotox inconclusive
O=C(OCc1ccccc1)c1ccc(NCc2cc(O)ccc2O)cc1	KB-V1 cytotox 2.59µM, HT1080 IDH1KD tx 5.8µM, HT1080NT lethal 9.2µM, IL1B secr inh -76.2, KB-3-1 cytotox 3.66µM
CCOC(=O)c1nnc(-c2ccc(C)cc2)nc1Oc1ccccc1Cl	HT1080 IDH1KD tx 23µM, HT1080NT lethal 23µM, IL1B secr inh inconclusive
O=[N+]([O-])c1ccc(N2CCN(S(=O)(=O)c3ccccc3)CC2)c2cccnc12	KB-V1 cytotox 8.2µM
CC(=O)Nc1cccc(-c2nc3ccccc3s2)c1	none
COc1ccc([N+](=O)[O-])cc1N(CC(=O)NCCC1=CCCCC1)S(C)(=O)=O	none
Cc1ccc(C(=O)NCc2ccccc2CN2CCCC2)cc1S(=O)(=O)N1CCOCC1	none
O=C(CN(c1cccc(C(F)(F)F)c1)S(=O)(=O)c1ccc(Cl)c([N+](=O)[O-])c1)NCc1ccc(F)cc1	HT1080 IDH1KD tx inconclusive, HT1080NT lethal inconclusive, IL1B secr inh -99, KB-3-1 cytotox inconclusive
O=C(O)C1C(c2ccccc2)C(C(=O)Oc2ccccc2)C1c1ccccc1 (stereo unspecified)	none
Cc1c(C(=O)NCc2ccccc2C(F)(F)F)sc(=O)n1Cc1ccc(F)cc1	KB-V1 cytotox inconclusive
